Rows were chosen to be rich in hits. Some 11% of all compounds tested hit in one or more screens of this group.
Pf growth 48h: inhibits P. falciparum growth in the first generation, 48 h; P. falciparum luciferase growth in erythrocytes, 48 h; Potency, µM (titrated, usually from 28.7 µM), without a hit: top-dose activity change, negative = inhibition, usual class: inhibitors; actives 5.9% (n = 310,000); AID 504832
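Firefly luciferase activity from engineered P. falciparum reports growth; inhibitors lower the luminescent signal. Cultures contained 2% hematocrit erythrocytes at 0.1% final parasitemia.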
HCV inh: blocks hepatitis C virus | Huh7.5.1 HCVcc-Cre infection, luciferase reporter, 44 h | Potency, µM (series often up to 41.8 µM), without a hit: top-dose activity change, negative = inhibition, hits mostly inhibitors | actives 3.4% (n = 340,000)
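Luciferase read-out (15 sec integration) after a 15 min room-temperature substrate step quantifies HCVcc-Cre infection. Cells, 1,000 per well, had compound added 4 h post-plating, then virus at ~0.5 moi, and were cultured 44 h.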
AMA1 RON2 block: disrupts binding of P. falciparum AMA1 to RON2 | actives 0.2% (n = 360,000) | Potency, µM (series often up to 58.2 µM), inactives show at the top dose activity change, negative = inhibition, most hits filed as inhibitors | AlphaScreen AMA1-biotinylated RON2 peptide binding;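 note: 0% = vehicle wells and -100% = peptide control; nearly all actives have a fitted effect of over 45% in size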
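AMA1 (3D7) with his tag at 25 nM final met compounds first, then biotinylated RON2 peptide at 25 nM; detection used donor plus acceptor beads, 10 µg/mL apiece, read by AlphaScreen after 30 min at room temperature.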
Pf growth 96h: P. falciparum growth inhibition at 96 hours; P. falciparum luciferase reporter growth, 96 h; Potency, µM (top dose mostly 28.7 µM), without a hit: at the highest dose activity change, negative = inhibition, hits mostly inhibitors; actives 6.9% (n = 320,000); AID 504834
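96 h incubation, 37 C, 5% CO2, of luciferase-reporter P. falciparum-infected RBCs (2% hematocrit, 0.05% parasitemia final) with test compounds; endpoint luminescence.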
Starred values were filed as active, the others as inactive; ? = inconclusive; . = not tested or not shown; [ ] = dose if it differs, or a comment. Calls come from the whole dose curve; as a rule, active = well fitted curve in the direction sought with a large enough effect; inconclusive = small, poorly fitted or top-dose-only effect, or another doubt; inactive = no such curve, though single readings can be large; an effect the other way counts as inactive or inconclusive. Unless noted, % is set by controls: 0 for no effect and ±100 for the full control effect; potency is the fitted concentration of half-maximal effect.

SMILES | Pf growth 48h | HCV inh | AMA1 RON2 block | Pf growth 96h
COc1ccc(NC(=O)COc2cccc(C(F)(F)F)c2)cn1 | ? | 19% | -1% | 0%
COC(=O)c1ccccc1S(=O)(=O)N1CCC(C(=O)NCc2ccccn2)CC1 | . | . | 109% | .
CN(c1cccc(Cl)c1)S(=O)(=O)c1cccc(C(=O)Nc2nc3ccccc3[nH]2)c1 | 15µM* | ? | 38% | ?
CCCCn1c(O)c(N=Nc2ccccc2O)c2ccccc21 | 6.6µM* | ? | 30% | 42%
O=C(OCCN1CCCCC1)c1cccc(F)c1 | 44% | 16% | 44% | 5.9µM*
NC(N)=NC(N)=Nc1ccc(SC(F)(F)F)cc1 | 15µM* | 11µM* | 48% | 3.3µM*
Cc1cc(C(=O)N2CCCC(C(=O)c3ccc(Oc4ccccc4)cc3)C2)n[nH]1 (stereo not drawn) | 10µM* | ? | -12% | ?
Cc1ccc(C)c(S(=O)(=O)N2CCN(C(=O)c3n[nH]c(=O)c4ccccc34)CC2)c1 | ? | -3% | 2% | ?
O=C(c1cn(-c2ccccc2)nc1-c1cccs1)N1CCN(c2ccccc2)CC1 | 2% | 7.1µM* | -20% | -19%[5.75 µM]
CN(CC(=O)NC(=O)NCc1ccco1)Cc1nc2ccccc2c(=O)[nH]1 | -6% | -7% | 33% | 15%[5.75 µM]
O=C(CSc1nnc(Cc2cccs2)n1-c1ccc(Cl)cc1)NCc1ccc2c(c1)OCO2 | 0.93µM* | -10% | 5% | 7.4µM*
N#C/C(=C/c1ccc(-c2ccc(Br)cc2)o1)C(=O)NC1CCCCC1 | 12% | 14µM* | 31% | ?
Cc1ccc2nc(C)cc(N/N=C/c3cccnc3)c2c1 | 3% | -15% | 8% | 19%
CCCCNC(=O)CSc1nc(Cc2ccccc2)nc2ccccc12 | 6% | -11% | 0% | -3%
COc1cccc(OC)c1/C=C/C(=O)NC1CCCCC1 | 16% | 3% | -3% | ?
CN(C)CCNS(=O)(=O)c1ccc(N2CCc3ccccc32)c([N+](=O)[O-])c1 | ? | 10µM* | ? | ?
Cc1ccn(CC(=O)N2CCCC(N3CCN(c4cccc(C(F)(F)F)c4)CC3)C2)n1 (stereo not drawn) | . | . | 0% | .
CN(C)S(=O)(=O)c1cccc(NC(=O)CCCSc2ccccc2)c1 | -29% | 11µM* | 14% | ?
Fc1ccc(-c2csc3ncnc(N4CCN(c5ccccc5)CC4)c23)cc1 | 12µM* | -14% | -8% | 5.9µM*
Cc1ccc(NC(=O)/C(C#N)=C/c2cc(C)n(-c3ccc(N4CCOCC4)c([N+](=O)[O-])c3)c2C)c(C)c1 | ? | ? | 0% | 12µM*
CCN(CC)S(=O)(=O)c1ccc(NC(=O)CSc2nnc(-c3cccc(OC)c3)n2C)cc1 | 10µM* | -20% | -1% | ?
COCCNc1nnnc2c1sc1nc(N3CCOCC3)c3c(c12)CC(C)(C)OC3 | ? | ? | 18% | ?
CCCCn1nc(C(=O)NCC2COc3ccccc3O2)c2ccccc2c1=O (stereo not drawn) | 10µM* | ? | -3% | ?
CC1Cc2ccccc2N1S(=O)(=O)c1cccc(C(=O)Nc2cccnc2)c1 (stereo not drawn) | 8.3µM* | ? | 6% | ?
CCc1ccc(CNC(=O)c2ccc3nc(C4CCCCC4)oc3c2)nc1 | ? | . | . | -6%
SMILES | Pf growth 48h | HCV inh | AMA1 RON2 block | Pf growth 96h
COc1cc(C(=O)NCCC2=CCCCC2)cc(OC)c1OC | ? | -23% | -5% | 126%
CCOC(=O)c1ccc(NC(=O)c2ccc[n+]([O-])c2)cc1 | 21% | 19% | -1% | 12%
c1ccc(-c2nc3nonc3c3nc4ccccc4n23)cc1 | -5% | -15% | -4% | 13µM*
Cn1nnnc1SCC(=O)Nc1cc(S(=O)(=O)N2CCCCC2)ccc1Cl | . | 3% | ? | .
Cc1ccc2nc(N(CCCN(C)C)C(=O)c3ccc(S(=O)(=O)N4CCOCC4)cc3)sc2c1 | -24% | -11% | 1% | 1%
CCOC(=O)N1CCN(C(=O)CSCC(=O)Nc2nc(-c3ccc(-c4ccccc4)cc3)cs2)CC1 | ? | 5.6µM* | -3% | 10µM*
Cc1nn(Cc2ccccc2Cl)c2sc(C(=O)Nc3ccccc3N3CCOCC3)cc12 | ? | 13µM* | 0% | ?
CC(c1ccccn1)N(Cc1ccco1)C(=S)Nc1cccc(F)c1 (stereo not drawn) | 11% | 20% | 107% | ?
O=C(NCc1ccco1)c1ccc(COc2ccccc2Cl)cc1 | ? | 11µM* | -1% | ?
O=[N+]([O-])c1ccc(NN=Cc2ccccc2)nc1 | . | 9% | 55% | .
COc1ccc(N(CC(=O)Nc2ccccc2C(=O)NCCc2ccccc2)S(C)(=O)=O)cc1OC | ? | 11% | -12% | .
CC(=O)N1CCc2c(sc(NC(=O)c3cccc(N4C(=O)CCC4=O)c3)c2C(N)=O)C1 | 18% | 13% | 13% | -66%
COc1ccc(CNC(=O)c2cccc(S(=O)(=O)N3CCN(c4ccc(F)cc4)CC3)c2)cc1 | ? | 7.1µM* | -28% | ?
O=C(CSc1nc2ccc([N+](=O)[O-])cc2s1)c1ccc2ccccc2c1 | 5% | 12% | -3% | 11%
COc1ccc(OCc2nnc(SCC(=O)N3C(C)CCCC3C)o2)cc1 (stereo not drawn) | ? | 23% | -4% | ?
CCn1cc(/C=C(\NC(=O)c2ccc(OC)c(OC)c2)C(=O)N2CCN(C)CC2)c2ccccc21 | ? | 15% | -10% | 10µM*
COc1ccc(OCCn2c(C)c(/C=N/n3cnnc3)c3ccccc32)cc1 | ? | -17% | 2% | 12µM*
Clc1ccc2c(N3CCOCC3)ccnc2c1 | 9% | ? | -10% | 11%
CCc1nc2ccccc2c(C(=O)OCC(=O)Nc2ccc(S(=O)(=O)N3CCOCC3)cc2)c1C | 9.3µM* | 11µM* | -2% | 21%
Cc1ccc(S(=O)(=O)N2CCC(=O)N([C@H](COCc3cccc(Cl)c3)Cc3ccccc3)CC2)cc1 | . | . | 3% | .
CC1=C(C(=O)Nc2ccccc2)C(c2ccncc2)C(C#N)=C(SCC(=O)NC2CC2)N1 (stereo not drawn) | -14% | 20% | 0% | ?
CCOc1ccc(N=C2NC(=O)C(CC(=O)Nc3ccccc3)S2)cc1 (stereo not drawn) | 8.3µM* | -3% | 0% | 5%
CC(C)C(c1nnnn1Cc1ccc(F)cc1)N1CCN(C(=O)c2ccco2)CC1 (stereo not drawn) | ? | 9% | -3% | 13µM*
COc1ccc(-n2c(COc3ccccc3)n[nH]c2=S)cc1 | -17% | 13% | 93% | ?
COc1ccc(C(=O)NCC(c2ccco2)N2CCCC2)cc1S(=O)(=O)N1CCCCC1C (stereo not drawn) | ? | -7% | 7% | 5.2µM*
COc1ccc(NS(=O)(=O)c2cccc(C(=O)NNC(=O)c3ccc(O)c(Cl)c3)c2)cc1 | ? | 1% | 19% | ?
Oc1ccc(C=Nc2ccc(N3CCOCC3)cc2)c(O)c1 | -30% | 7% | 23% | .
O=C(/C=C/c1ccccc1)N(Cc1cccc(Cl)c1)C1CCS(=O)(=O)C1 (stereo not drawn) | 6.6µM* | 19% | -11% | 4.1µM*

Assay outcomes deposited in PubChem BioAssay by National Center for Advancing Translational Sciences (NCATS).
